In assay [1] the test system is PRMT1 (protein arginine N-methyltransferase 1). In words: PRMT1 binders on small-molecule microarrays, primary screen, biochemical, small-molecule microarray, 635 nm fluorescence (AID 1088).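 Also: binding of Prmt1 protein to compounds spotted on small-molecule microarray slides.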 Particulars: small-molecule microarray binding, higher = more signal.
Assay [2] can be described thus: yeast growth modulation, basal conditions, primary screen, YJM789 clinical isolate, OD600, 24 h (AID 1089).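 Also: growth of clinical yeast isolate S. cerevisiae YJM 789 seeded 1000 cells per well; test concentration not given here.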 Particulars: S. cerevisiae YJM789 growth, higher = more signal, called active from +8 up or from −8 down.
A short description of assay [3]: fission yeast growth modulation, primary screen, strain 972, OD600, 24 h, no modulator (AID 1090).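 Also: basal condition with compound alone and no growth modifier present; test concentration not given here.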 Conditions: S. pombe 972 growth, higher = more signal, called active from +8 up or from −8 down.
Assay [4] is described as follows: S. cerevisiae growth modulation with rapamycin, primary screen, strain BY4716, OD600, 96 h (AID 1091). Also: test concentration not given here. Particulars: higher = more signal, called active from +8 up or from −8 down.
The target of assay [5] is Torsin-1A-interacting protein 2 (Homo sapiens) (UniProt Q8NFQ8). Briefly: LULL1 binders on small-molecule microarray, primary screen, cell lysate, human LULL1 lysate, 635/667 nm fluorescence (AID 1092).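 Also: probe is lysate of COS7 cells overexpressing human LULL1; score merges per-feature 667 nm fluorescence with signal-to-noise.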 Particulars: hLULL1 lysate binding, 635 nm fluorescence, higher = more signal.
Sequence of Torsin-1A-interacting protein 2 (Homo sapiens) (Q8NFQ8 whole entry, looked up): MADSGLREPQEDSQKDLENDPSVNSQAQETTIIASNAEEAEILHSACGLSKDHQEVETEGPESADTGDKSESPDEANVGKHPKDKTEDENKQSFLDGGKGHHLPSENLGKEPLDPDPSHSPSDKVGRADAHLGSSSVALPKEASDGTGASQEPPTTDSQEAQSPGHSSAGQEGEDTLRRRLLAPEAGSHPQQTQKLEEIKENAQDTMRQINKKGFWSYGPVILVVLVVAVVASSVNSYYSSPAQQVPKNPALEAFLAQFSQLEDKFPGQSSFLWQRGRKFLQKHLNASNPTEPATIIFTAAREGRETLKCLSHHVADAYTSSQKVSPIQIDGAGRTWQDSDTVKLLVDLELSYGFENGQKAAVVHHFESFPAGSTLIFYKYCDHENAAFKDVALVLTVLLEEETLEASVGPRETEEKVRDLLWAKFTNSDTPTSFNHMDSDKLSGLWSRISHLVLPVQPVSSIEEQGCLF
The nature of assay [6]: E. coli growth modulation, two-sided OD650, primary screen, E. coli filamentation project, strain DRC41, 24 h (AID 1093).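 Also: MC1000 strain lacking acrAB efflux and sulA so SOS filamentation is blocked; test concentration not given here.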 Conditions: OD650, 24 h, higher = more signal, called active from +8 up or from −8 down.
Assay [7] is described as follows: small-molecule microarray binders of probe aLefty2, primary screen, biochemical, biotinylated probe, 635/667 nm fluorescence (AID 1094).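 Also: score merges spot fluorescence near 667 nm with spot signal-to-noise ratio.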 Particulars: higher = more signal.
Assay [8] relates to Noggin (protein binding on small-molecule microarray). In words: Noggin binders on small-molecule microarray, primary screen, biochemical, 635/667 nm fluorescence (AID 1095).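 Also: score merges 667 nm feature fluorescence with signal to noise over triplicate slides.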 Conditions: 635 nm fluorescence, higher = more signal.
The target in assay [9] is Neurogenic locus notch homolog protein 3 (Homo sapiens) (UniProt Q9UM47). Briefly: NOTCH3 binders on small-molecule microarray, primary screen, biochemical, 635/667 nm fluorescence (AID 1096). Conditions: NOTCH3 binding, 635 nm fluorescence, higher = more signal.
Sequence of Neurogenic locus notch homolog protein 3 (Homo sapiens) (Q9UM47 whole entry, looked up): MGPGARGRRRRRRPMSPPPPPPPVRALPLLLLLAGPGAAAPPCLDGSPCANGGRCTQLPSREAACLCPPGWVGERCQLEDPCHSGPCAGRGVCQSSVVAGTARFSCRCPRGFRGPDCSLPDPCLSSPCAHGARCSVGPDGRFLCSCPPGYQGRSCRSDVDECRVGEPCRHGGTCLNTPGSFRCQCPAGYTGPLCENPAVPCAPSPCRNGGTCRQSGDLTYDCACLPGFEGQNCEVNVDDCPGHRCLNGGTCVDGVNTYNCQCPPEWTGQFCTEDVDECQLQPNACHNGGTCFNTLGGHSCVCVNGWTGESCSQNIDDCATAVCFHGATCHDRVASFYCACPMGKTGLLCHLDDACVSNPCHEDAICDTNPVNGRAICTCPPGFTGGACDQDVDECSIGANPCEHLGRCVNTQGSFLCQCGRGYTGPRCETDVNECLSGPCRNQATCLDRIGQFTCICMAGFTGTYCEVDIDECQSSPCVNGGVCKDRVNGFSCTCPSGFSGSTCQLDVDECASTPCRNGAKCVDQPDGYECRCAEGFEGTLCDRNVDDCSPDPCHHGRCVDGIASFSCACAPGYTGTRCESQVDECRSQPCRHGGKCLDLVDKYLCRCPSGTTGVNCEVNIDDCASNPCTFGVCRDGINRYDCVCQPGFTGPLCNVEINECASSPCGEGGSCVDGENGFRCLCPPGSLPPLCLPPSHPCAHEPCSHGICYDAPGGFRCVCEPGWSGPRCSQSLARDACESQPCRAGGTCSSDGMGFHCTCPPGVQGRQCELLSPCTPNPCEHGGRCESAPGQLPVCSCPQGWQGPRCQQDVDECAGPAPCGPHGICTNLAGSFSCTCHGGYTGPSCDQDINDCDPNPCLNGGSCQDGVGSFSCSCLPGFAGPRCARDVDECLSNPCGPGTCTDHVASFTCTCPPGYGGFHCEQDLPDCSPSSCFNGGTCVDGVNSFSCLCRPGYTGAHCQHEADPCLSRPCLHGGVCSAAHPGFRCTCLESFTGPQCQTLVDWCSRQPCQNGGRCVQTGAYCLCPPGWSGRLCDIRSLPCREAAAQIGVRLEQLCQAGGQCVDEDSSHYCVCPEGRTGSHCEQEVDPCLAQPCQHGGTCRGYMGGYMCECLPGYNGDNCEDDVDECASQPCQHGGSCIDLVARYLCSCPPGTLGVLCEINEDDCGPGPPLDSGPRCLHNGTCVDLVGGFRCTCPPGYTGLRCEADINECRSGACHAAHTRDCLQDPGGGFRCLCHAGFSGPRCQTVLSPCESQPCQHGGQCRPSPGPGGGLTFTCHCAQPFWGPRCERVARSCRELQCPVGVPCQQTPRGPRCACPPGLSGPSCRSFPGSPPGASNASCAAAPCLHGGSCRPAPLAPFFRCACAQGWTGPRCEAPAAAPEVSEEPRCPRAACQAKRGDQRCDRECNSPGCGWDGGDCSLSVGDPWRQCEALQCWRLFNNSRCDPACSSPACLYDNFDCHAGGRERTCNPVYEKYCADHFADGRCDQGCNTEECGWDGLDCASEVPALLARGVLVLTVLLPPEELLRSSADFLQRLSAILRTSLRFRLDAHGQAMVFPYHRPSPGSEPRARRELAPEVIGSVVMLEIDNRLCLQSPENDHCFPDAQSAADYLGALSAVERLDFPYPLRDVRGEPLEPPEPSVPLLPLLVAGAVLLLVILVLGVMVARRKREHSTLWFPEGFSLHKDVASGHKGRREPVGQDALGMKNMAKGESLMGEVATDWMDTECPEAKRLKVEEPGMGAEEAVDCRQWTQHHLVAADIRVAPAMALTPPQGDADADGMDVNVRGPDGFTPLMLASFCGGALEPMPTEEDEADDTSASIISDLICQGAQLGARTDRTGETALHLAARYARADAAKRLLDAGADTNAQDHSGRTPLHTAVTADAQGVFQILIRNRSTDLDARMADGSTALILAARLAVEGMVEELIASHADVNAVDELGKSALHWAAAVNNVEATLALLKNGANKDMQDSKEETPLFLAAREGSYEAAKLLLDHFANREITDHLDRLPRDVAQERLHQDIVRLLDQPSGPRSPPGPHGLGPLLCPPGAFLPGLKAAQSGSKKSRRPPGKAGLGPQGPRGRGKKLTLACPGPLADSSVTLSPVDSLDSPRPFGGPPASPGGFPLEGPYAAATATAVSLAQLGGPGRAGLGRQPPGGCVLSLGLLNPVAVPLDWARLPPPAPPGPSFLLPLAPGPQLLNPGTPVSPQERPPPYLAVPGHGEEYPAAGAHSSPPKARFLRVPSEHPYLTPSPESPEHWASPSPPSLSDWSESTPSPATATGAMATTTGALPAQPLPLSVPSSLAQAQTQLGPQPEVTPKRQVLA
Assay [10] in a line: small-molecule microarray binders of probe aEGFR, primary screen, biochemical, biotinylated probe, 635/667 nm fluorescence (AID 1097).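 Also: probe is a biotinylated anti-EGFR antibody binding compounds printed on slides; score combines fluorescence near 667 nm and signal to noise of each spot.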 Particulars: higher = more signal.
The test system of assay [11] is Plasmodium falciparum Sir2 (PF13_0152, Sir2A). Briefly: pfSir2 binders on small-molecule microarrays, primary screen, biochemical, small-molecule microarray, 635 nm fluorescence (AID 1098).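 Also: score merges spot fluorescence intensity with its signal-to-noise ratio.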 Conditions: small-molecule microarray binding, fluorescence 635 nm; higher = more signal.
Assay [12] can be described thus: small-molecule microarray binders of probe aDKK1, primary screen, biochemical, biotinylated probe, 635/667 nm fluorescence (AID 1099).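 Also: score merges 667nm spot fluorescence with signal to noise across triplicate slides; reference of the scale not given here.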 Conditions: higher = more signal.
Assay [13] is described as follows: small-molecule microarray binders of probe aCHRDL2, primary screen, biochemical, biotinylated probe, 635/667 nm fluorescence (AID 1100). Particulars: higher = more signal.
The nature of assay [14]: splicing luciferase reporter signal modulators, primary screen, spliceosome inhibition project, cell-based, HEK293, splice +/- reporter (AID 1101).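 Also: HEK293 cells carrying a splicing-competent luciferase reporter gene; test concentration not given here.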 Conditions: luminescence, 24 h, higher = more signal, called active from +8 up or from −8 down. Background: A reporter such as luciferase makes a cellular process visible.
Assay [15] addresses Fibroblast growth factor 10 (Homo sapiens) (UniProt O15520). Briefly: FGF10 binders on small-molecule microarrays, primary screen, biochemical, small-molecule microarray, 635 nm fluorescence (AID 1102). Particulars: FGF10 binding, fluorescence 635 nm, higher = more signal.
Assay [16] relates to glycogen synthase kinase-3 (GSK3A per assay name; protocol says GSK3B). Briefly: GSK3 binders on small-molecule microarrays, primary screen, biochemical, small-molecule microarray, 635 nm fluorescence, GSK3A (AID 1103). Also: the record names both GSK3A and GSK3B. Conditions: small-molecule microarray binding, fluorescence 635 nm; higher = more signal.
For assay [17], the target named is Epidermal growth factor receptor (Homo sapiens) (UniProt P00533). Briefly: EGFR binders on small-molecule microarrays, primary screen, biochemical, small-molecule microarray, 635 nm fluorescence (AID 1104).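 Also: score merges 667 nm emission intensity with spot signal to noise over triplicate slides.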 Particulars: EGFR binding, higher = more signal.
Sequence of Epidermal growth factor receptor (Homo sapiens) (P00533 whole entry, looked up): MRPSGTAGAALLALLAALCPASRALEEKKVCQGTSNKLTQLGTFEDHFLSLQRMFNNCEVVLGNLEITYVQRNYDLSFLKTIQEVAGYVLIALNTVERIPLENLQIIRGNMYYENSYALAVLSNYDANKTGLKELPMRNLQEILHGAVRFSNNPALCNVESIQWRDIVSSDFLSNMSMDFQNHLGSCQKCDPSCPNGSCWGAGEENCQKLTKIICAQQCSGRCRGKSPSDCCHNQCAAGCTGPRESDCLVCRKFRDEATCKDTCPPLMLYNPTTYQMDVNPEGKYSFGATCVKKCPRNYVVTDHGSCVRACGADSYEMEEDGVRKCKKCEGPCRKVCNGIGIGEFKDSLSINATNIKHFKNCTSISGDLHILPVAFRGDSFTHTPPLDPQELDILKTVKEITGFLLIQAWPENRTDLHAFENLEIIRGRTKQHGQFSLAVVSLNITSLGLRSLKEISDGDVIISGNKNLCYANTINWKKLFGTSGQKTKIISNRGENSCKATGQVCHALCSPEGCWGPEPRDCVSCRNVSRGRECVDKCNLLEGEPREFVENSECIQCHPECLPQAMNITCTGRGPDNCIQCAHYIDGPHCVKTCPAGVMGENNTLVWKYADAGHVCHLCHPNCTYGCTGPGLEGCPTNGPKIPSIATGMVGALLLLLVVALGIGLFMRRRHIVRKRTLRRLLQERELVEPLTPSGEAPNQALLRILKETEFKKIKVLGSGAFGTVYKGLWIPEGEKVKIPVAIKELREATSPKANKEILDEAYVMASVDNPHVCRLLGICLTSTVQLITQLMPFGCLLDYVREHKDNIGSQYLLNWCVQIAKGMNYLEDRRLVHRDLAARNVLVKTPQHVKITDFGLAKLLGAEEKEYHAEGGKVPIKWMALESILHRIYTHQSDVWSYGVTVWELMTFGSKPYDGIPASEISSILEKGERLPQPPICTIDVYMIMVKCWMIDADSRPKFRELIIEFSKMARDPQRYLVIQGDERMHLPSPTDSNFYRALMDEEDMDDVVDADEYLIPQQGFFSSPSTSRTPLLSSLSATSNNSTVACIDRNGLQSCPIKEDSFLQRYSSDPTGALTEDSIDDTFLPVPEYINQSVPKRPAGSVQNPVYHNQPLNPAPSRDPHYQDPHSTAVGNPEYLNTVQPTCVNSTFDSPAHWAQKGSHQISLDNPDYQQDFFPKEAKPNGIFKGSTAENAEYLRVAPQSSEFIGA
The target in assay [18] is Follistatin-related protein 3 (Homo sapiens) (UniProt O95633). In words: FSTL3 binders on small-molecule microarrays, primary screen, biochemical, small-molecule microarray, 635 nm fluorescence (AID 1105).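 Also: score merges emission near 667 nm and signal to noise per printed spot across three slides.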 Conditions: FSTL3 binding, higher = more signal.
Sequence of Follistatin-related protein 3 (Homo sapiens) (O95633 whole entry, looked up): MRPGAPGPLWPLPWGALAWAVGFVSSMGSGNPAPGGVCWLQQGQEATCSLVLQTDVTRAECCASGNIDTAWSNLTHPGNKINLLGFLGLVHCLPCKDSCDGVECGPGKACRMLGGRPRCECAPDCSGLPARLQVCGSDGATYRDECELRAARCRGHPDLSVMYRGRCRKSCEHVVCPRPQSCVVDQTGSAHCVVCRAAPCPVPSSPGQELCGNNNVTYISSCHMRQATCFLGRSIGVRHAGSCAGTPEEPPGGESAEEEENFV
Assay [19] addresses Dickkopf-related protein 1 (Homo sapiens) (UniProt O94907). In words: DKK1 binders on small-molecule microarrays, primary screen, biochemical, small-molecule microarray, 635 nm fluorescence scan (AID 1106).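 Also: score merges emission near 667 nm with signal to noise over three replicate slides.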 Conditions: DKK1 binding, higher = more signal.
Assay [20] relates to Inhibin beta A chain (activin A). Briefly: INHBA (activin A) binders on microarrays, primary screen, biochemical, small-molecule microarray, 635 nm fluorescence scan (AID 1107).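 Also: mouse activin A protein probed at 4.33 µg/mL on printed slides; score merges bound-protein fluorescence near 667 nm with spot signal-to-noise.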 Particulars: small-molecule microarray binding, higher = more signal.

The source made the active and inactive calls.

Sequence of Dickkopf-related protein 1 (Homo sapiens) (O94907 whole entry, looked up): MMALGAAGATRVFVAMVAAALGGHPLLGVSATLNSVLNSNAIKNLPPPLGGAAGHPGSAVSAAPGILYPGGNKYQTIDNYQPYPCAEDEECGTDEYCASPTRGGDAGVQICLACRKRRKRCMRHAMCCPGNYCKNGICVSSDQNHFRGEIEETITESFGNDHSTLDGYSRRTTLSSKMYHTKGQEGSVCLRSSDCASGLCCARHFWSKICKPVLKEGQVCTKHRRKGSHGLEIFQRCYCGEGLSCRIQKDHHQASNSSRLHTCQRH
Sequence of Fibroblast growth factor 10 (Homo sapiens) (O15520 whole entry, looked up): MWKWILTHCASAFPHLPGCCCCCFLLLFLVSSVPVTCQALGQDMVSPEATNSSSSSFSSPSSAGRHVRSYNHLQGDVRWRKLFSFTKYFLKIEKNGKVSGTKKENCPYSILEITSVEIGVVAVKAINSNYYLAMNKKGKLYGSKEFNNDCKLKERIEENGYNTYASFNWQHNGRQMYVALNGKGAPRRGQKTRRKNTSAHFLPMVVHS

In the case of `CC(=O)OC[C@H]1O[C@H](CC=NO[C@H](C)c2cn([C@H](CO)Cc3ccccc3)nn2)C=C[C@@H]1OC(C)=O`, the composite z-score was 1.34 in [1]; 1.06 in assay [5]; -0.0998 in assay [7]; 0.61 in assay [8]; 1 in [9]; 0.009 in assay [10]. Moreover, the composite z-score in assay [11] was 0.95; in assay [12] it was -0.154; in [13], -0.357; in assay [15], 0.945; in assay [16], 0.926; in assay [17], 0.569. Moreover, the composite z-score was 0.995 in assay [18], 1.43 in [19] and -0.143 in assay [20]. Besides, the z-score was 1.36 (inactive) in assay [2]; 1.34 (inactive) in assay [3]; 1.4 (inactive) in assay [4]; 0.655 (inactive) in assay [6]; 0.67 (inactive) in assay [14].

For the molecule `CC(CCN1CCCCc2nc(C)c(C)cc21)=NO[C@@H](C)c1cn([C@H](CO)Cc2ccccc2)nn1`, the composite z-score in assay [1] is 1.03; in [5] it was 1.16; in assay [7], -0.0383; in assay [8] it was 0.377; in assay [9], 0.474; in assay [10], 0.0317. Further, the composite z-score in assay [11] was 0.683; in assay [12] it was -0.217; in [13], -0.46; in [15], 0.0253; in assay [16], 0.54; in assay [17], 0.593. Further, the values for the composite z-score in [18], in [19] and in assay [20] were 0.902, 1.17 and 0.788, respectively. Further, the z-score in assay [2] is 0.725 (inactive); in assay [3], -0.0001 (inactive); in [4], 0.17 (inactive); in assay [6] it was 0.457 (inactive); in assay [14], 0.16 (inactive).

As for `CCOC(=O)NN=C1C[C@@H](O)[C@@H](O)[C@@H]2[C@@H]3C(=O)N(Cc4ccc5c(c4)OCO5)C(=O)[C@@H]3CC[C@H]12`, the composite z-score in assay [1] was 0.667; in assay [5], 2.31; in assay [7] it was -0.289; in [8] it was 0.303; in assay [9], -0.578; in assay [10], -0.0978. Further, the composite z-score in assay [11] was 0.263; in assay [12], -0.238; in assay [13] it was -0.233; in assay [15] it was 0.0798; in assay [16], -0.566; in [17] it was -0.0894. For the same molecule, the composite z-score in [18] is -0.199; in assay [19] it was -0.108; in assay [20], 0.0787. Further, the z-score in assay [2] is -0.126 (inactive); in assay [3], 0.119 (inactive); in assay [4] it was -0.6 (inactive); in assay [6] it was 0.203 (inactive); in [14], 0.346 (inactive).

In the case of `C[C@@H]1CC[C@H]2C(=O)O[C@@H](COc3ccc(C(C)(C)C)cc3)CN2[C@@H]1c1ccc(Br)cc1`, the composite z-score in [1] is -0.118; in assay [5], -0.158; in [7], 0.464; in assay [8], -0.835; in [9] it was -0.91; in assay [10] it was -0.0946. Also, the composite z-score was -0.0295 in assay [11]; -0.339 in assay [12]; -0.0805 in assay [13]; -0.828 in assay [15]; -0.796 in [16]; -0.291 in assay [17]. Further, the composite z-score in assay [18] is -0.964; in assay [19], -0.924; in assay [20] it was 0.011. In addition, the z-score in assay [2] was 0.228 (inactive); in assay [3], -0.492 (inactive); in [4], 0.147 (inactive); in [6] it was -0.0121 (inactive); in assay [14], -0.36 (inactive).

As for `CC(CCN1CCCc2nc(C)c(C)cc21)=NO[C@@H](C)c1cc(-c2c(C)cc(C)cc2C)no1`, the composite z-score in assay [1] is 0.684; in assay [5], 1.33; in assay [7], -0.0512; in assay [8] it was 0.308; in assay [9] it was 0.635; in [10], -0.0873. The composite z-score was 0.739 in assay [11]; 0.0311 in assay [12]; -0.648 in assay [13]; 0.322 in [15]; 0.525 in assay [16]; -0.0398 in assay [17]. For the same molecule, the composite z-score stood at 0.293 in assay [18], 0.41 in assay [19] and 0.881 in [20]. Further, the z-score was 0.0024 (inactive) in assay [2]; -2.18 (inactive) in assay [3]; -0.381 (inactive) in [4]; 1.74 (inactive) in assay [6]; -0.408 (inactive) in assay [14].

The values above are taken from PubChem BioAssay.
